# Results reported in PubChem BioAssay AID1159580 (chemical genetic matrix, 2015).
# Values joined by “and” are separate entries in the source; they are usually repeats but may differ in a detail not shown here. Equal entries are not always repeated. Hit rate of the full screen: of about 5,500 compounds, about 2,000 (36%) were called active. About 18% were inconclusive and are not listed. The list shows a part of the results. A number with no mark means an inactive call. No stated cut-off is given here; in the data, active means normalized growth mostly below about 0.91 (no sharp cut-off); inconclusive means no clear call, values can overlap the other calls; inactive means mostly above about 0.92.
# Experiment: chemical genetic growth profiling, strain panel (AID 1159580);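 further: tested at 20 µM; growth read once vehicle control cultures reached saturation at 30 °C; 1 = growth at the plate median or of vehicle wells; lower values mean less growth of the strain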
# Settings: S. cerevisiae deletion strains, growth OD
# [1] = locus YBR229C, strain ROT2, hits give low values
# [2] = locus YDL101C, strain DUN1, hits give low values
# [3] = locus YDR150W, strain NUM1, hits give low values
# [4] = locus YEL061C, strain CIN8, hits give low values
# [5] = locus YGR078C, strain PAC10, hits give low values
# [6] = locus YHR030C, strain SLT2, hits give low values
# [7] = locus YJR043C, strain POL32, hits give low values
# [8] = locus YLR039C, strain RIC1, hits give low values
# [9] = locus YLR262C, strain YPT6, hits give low values
# [10] = locus YMR307W, strain GAS1, hits give low values
# [11] = locus YHR079C, strain IRE1, hits give low values
# [12] = locus YJL095W, strain BCK1, hits give low values
# [13] = locus YJR066W, strain TOR1, hits give low values
# [14] = locus YLR113W, strain HOG1, hits give low values
# [15] = locus YNL183C, strain NPR1, hits give low values
# [16] = locus YOR061W, strain CKA2, hits give low values
# [17] = locus YOR231W, strain MKK1, hits give low values
# [18] = locus YPL256C, strain CLN2, hits give low values
smiles,measurement,setting,value
CN(C)/C=C1/C(=O)NN=C1CSc1ccccn1,normalized growth,"locus YAL013W, strain DEP1, hits give low values",1
same,normalized growth,[1],0.999
same,normalized growth,"locus YCL061C, strain MRC1, hits give low values",1.03
same,normalized growth,[2],1.03
same,normalized growth,[3],1.04
same,normalized growth,[4],0.999
same,normalized growth,[5],1.02
same,normalized growth,[6],1.09
same,normalized growth,"locus YHR087W, strain rtc3, hits give low values",0.948
same,normalized growth,[7],1.02
same,normalized growth,"locus YJR075W, strain HOC1, hits give low values",1.01
same,normalized growth,"locus YKL190W, strain CNB1, hits give low values",1.02
same,normalized growth,[8],1.11
same,normalized growth,"locus YLR058C, strain SHM2 (second series), hits give low values",0.974
same,normalized growth,"locus YLR085C, strain ARP6, hits give low values",1.05
same,normalized growth,[9],1.02
same,normalized growth,"locus YML094W, strain GIM5, hits give low values",1.01
same,normalized growth,"locus YMR219W, strain ESC1, hits give low values",0.982
same,normalized growth,"locus YMR263W, strain SAP30, hits give low values",1.01
same,normalized growth,[10],1.07
same,normalized growth,"locus YNL153C, strain GIM3, hits give low values",1.03
same,normalized growth,"locus YNL298W, strain CLA4 (second series), hits give low values",1.04
same,normalized growth,"locus YNL322C, strain KRE1, hits give low values",0.985
same,normalized growth,"locus YNR030W, strain Alg12, hits give low values",1.01
same,normalized growth,"locus YPL055C, strain LGE1, hits give low values",0.972
same,normalized growth,"locus YPL241C, strain CIN2, hits give low values",1
same,normalized growth,"locus YPR135W, strain CTF4, hits give low values",1.09
O=C(Nc1cc2c(s1)-c1cc(Cl)ccc1SC2)Oc1ccccc1,normalized growth,"locus YAR019C, strain CDC15, hits give low values",0.977
same,normalized growth,"locus YBL105C, strain PKC1, hits give low values",1.01
same,normalized growth,"locus YBR135W, strain CKS1, hits give low values",1.01
same,normalized growth,"locus YBR136W, strain MEC1, hits give low values",0.995
same,normalized growth,"locus YBR160W, strain CDC28, hits give low values",0.99
same,normalized growth,"locus YDL017W, strain CDC7, hits give low values",1.01
same,normalized growth,"locus YDL028C, strain MPS1, hits give low values",0.984
same,normalized growth,[2],0.989
same,normalized growth,"locus YDL108W, strain KIN28, hits give low values",0.986
same,normalized growth,"locus YDL132W, strain cdc53, hits give low values",1
same,normalized growth,"locus YDL214C, strain PRR2, hits give low values",0.928
same,normalized growth,"locus YDR052C, strain DBF4, hits give low values",0.997
same,normalized growth,"locus YDR054C, strain cdc34, hits give low values",0.999
same,normalized growth,"locus YDR226W, strain ADK1, hits give low values",1
same,normalized growth,"locus YDR477W, strain SNF1, hits give low values",0.964
same,normalized growth,"locus YER123W, strain YCK3, hits give low values",0.936
same,normalized growth,"locus YER133W, strain GLC7, hits give low values",0.972
same,normalized growth,"locus YFL009W, strain cdc4, hits give low values",0.997
same,normalized growth,"locus YFL029C, strain CAK1, hits give low values",0.978
same,normalized growth,"locus YFR003C, strain YPI1, hits give low values",0.998
same,normalized growth,"locus YFR019W, strain FAB1, hits give low values",0.927
same,normalized growth,"locus YFR028C, strain CDC14, hits give low values",1
same,normalized growth,"locus YGR040W, strain KSS1, hits give low values",0.97
same,normalized growth,"locus YGR052W, strain FMP48, hits give low values",1.01
same,normalized growth,"locus YGR092W, strain DBF2, hits give low values",0.966
same,normalized growth,[6],0.911
same,normalized growth,[11],0.939
same,normalized growth,"locus YHR082C, strain KSP1, hits give low values",0.962
same,normalized growth,"locus YHR205W, strain SCH9, hits give low values",0.914
same,normalized growth,"locus YIL147C, strain SLN1, hits give low values",0.994
same,normalized growth,[12],0.927
same,normalized growth,"locus YJL128C, strain PBS2, hits give low values",1.02
same,normalized growth,"locus YJL157C, strain FAR1, hits give low values",0.959
same,normalized growth,"locus YJR016C, strain ILV3, hits give low values",0.999
same,normalized growth,"locus YJR066W, strain TOR1 (second series), hits give low values",0.946
same,normalized growth,[13],0.951
same,normalized growth,"locus YKL048C, strain ELM1, hits give low values",0.98
same,normalized growth,"locus YKL067W, strain YNK1, hits give low values",0.946
same,normalized growth,"locus YKL101W, strain HSL1, hits give low values",0.953
same,normalized growth,"locus YKL193C, strain SDS22, hits give low values",1.01
same,normalized growth,"locus YKL203C, strain TOR2, hits give low values",1.01
same,normalized growth,[14],0.849 (active)
same,normalized growth,"locus YLR133W, strain CKI1, hits give low values",0.938
same,normalized growth,"locus YLR403W, strain SFP1, hits give low values",0.946
same,normalized growth,"locus YML070W, strain DAK1, hits give low values",0.957
same,normalized growth,"locus YMR001C, strain CDC5, hits give low values",1
same,normalized growth,"locus YMR205C, strain PFK2 (second series), hits give low values",0.966
same,normalized growth,"locus YMR277W, strain FCP1, hits give low values",0.999
same,normalized growth,"locus YNL006W, strain LST8, hits give low values",0.99
same,normalized growth,"locus YNL020C, strain ARK1, hits give low values",0.938
same,normalized growth,"locus YNL161W, strain CBK1, hits give low values",0.993
same,normalized growth,[15],0.941
same,normalized growth,"locus YNL207W, strain RIO2, hits give low values",0.997
same,normalized growth,"locus YNL222W, strain SSU72, hits give low values",1.01
same,normalized growth,"locus YNL307C, strain MCK1 (second series), hits give low values",0.949
same,normalized growth,"locus YOL078W, strain AVO1, hits give low values",1
same,normalized growth,"locus YOL136C, strain PFK27, hits give low values",0.914
same,normalized growth,[16],0.934
same,normalized growth,"locus YOR119C, strain RIO1, hits give low values",0.988
same,normalized growth,[17],0.949
same,normalized growth,"locus YOR329C, strain SCD5, hits give low values",1
same,normalized growth,"locus YPL031C, strain PHO85, hits give low values",0.963
same,normalized growth,"locus YPL153C, strain RAD53, hits give low values",0.968
same,normalized growth,"locus YPL204W, strain HRR25, hits give low values",0.959
same,normalized growth,"locus YPL209C, strain IPL1, hits give low values",1
same,normalized growth,[18],0.912
same,normalized growth,"locus YPR025C, strain CCL1, hits give low values",1.01
same,normalized growth,"locus YPR106W, strain ISR1, hits give low values",0.997
same,normalized growth,"locus YPR111W, strain DBF20, hits give low values",1.01
same,normalized growth,"strain NNK1, hits give low values",1
same,normalized growth,"strain TSCII, hits give low values",1
COc1cccc(O)c1O,normalized growth,"locus YBR021W, strain FUR4, hits give low values",1.02
same,normalized growth,[1],1.04
same,normalized growth,"locus YCL029C, strain bik1, hits give low values",1
same,normalized growth,"locus YDL035C, strain GPR1, hits give low values",1.03
same,normalized growth,"locus YDL074C, strain BRE1, hits give low values",1.01
same,normalized growth,[2],1.01
same,normalized growth,"locus YDL134C, strain PPH21, hits give low values",1.08
same,normalized growth,"locus YDL185W, strain tfp1, hits give low values",1.01
same,normalized growth,"locus YDL192W, strain arf1, hits give low values",1
same,normalized growth,"locus YDR101C, strain arx1, hits give low values",1.01
same,normalized growth,[3],1.04
same,normalized growth,"locus YDR162C, strain NBP2, hits give low values",1.07
same,normalized growth,"locus YDR318W, strain mcm21, hits give low values",1
same,normalized growth,"locus YDR388W, hits give low values",1.01
same,normalized growth,"locus YDR502C, strain sam2, hits give low values",1.01
same,normalized growth,[4],1.02
same,normalized growth,"locus YER110C, hits give low values",0.996
same,normalized growth,"locus YER155C, strain BEM2, hits give low values",1.04
same,normalized growth,"locus YER167W, strain BCK2, hits give low values",1.05
same,normalized growth,"locus YGL078C, strain dbp3, hits give low values",1.01
same,normalized growth,"locus YGL086W, strain mad1, hits give low values",0.999
same,normalized growth,"locus YGL248W, strain PDE1, hits give low values",1.03
same,normalized growth,[5],1.05
same,normalized growth,"locus YGR135W, strain pre9, hits give low values",0.976
same,normalized growth,"locus YGR252W, strain gcn5, hits give low values",0.936
same,normalized growth,[6],1.03 and 0.988
same,normalized growth,"locus YHR079C, strain IRE1 (second series), hits give low values",1.02
same,normalized growth,[11],0.999
same,normalized growth,"locus YHR094C, strain hxt1, hits give low values",1
same,normalized growth,"locus YHR129C, strain ARP1, hits give low values",1.02
same,normalized growth,"locus YHR200W, strain rpn10, hits give low values",1
same,normalized growth,"locus YIL066C, strain RNR3, hits give low values",1.06
same,normalized growth,"locus YIL073C, strain SPO22, hits give low values",1.03
same,normalized growth,"locus YIL125W, strain kgd1, hits give low values",1
same,normalized growth,"locus YIR030C, strain dcg1, hits give low values",1.04
same,normalized growth,[12],1.02 and 0.997
same,normalized growth,"locus YJL134W, strain LCB3, hits give low values",1.03
same,normalized growth,"locus YJL168C, strain set2, hits give low values",1
same,normalized growth,"locus YJL187C, strain SWE1 (second series), hits give low values",0.976
same,normalized growth,[7],1.04
same,normalized growth,[13],0.925
same,normalized growth,"locus YKL009W, strain mrt4, hits give low values",1.01
same,normalized growth,"locus YKL068W, hits give low values",1.01
same,normalized growth,"locus YKL085W, strain MDH1 (second series), hits give low values",1.02
same,normalized growth,"locus YKL085W, strain MDH1, hits give low values",1.02
same,normalized growth,"locus YKR001C, strain vps1, hits give low values",1.02
same,normalized growth,[8],1.17
same,normalized growth,"locus YLR058C, strain SHM2, hits give low values",0.995
same,normalized growth,"locus YLR102C, strain apc9, hits give low values",0.995
same,normalized growth,[14],0.989
same,normalized growth,[9],1.15
same,normalized growth,"locus YLR268W, strain sec22, hits give low values",0.989
same,normalized growth,"locus YLR330W, strain CHS5, hits give low values",1.03
same,normalized growth,"locus YLR342W, strain FKS1 (second series), hits give low values",1.01
same,normalized growth,"locus YLR371W, strain rom2, hits give low values",1
same,normalized growth,"locus YLR418C, strain cdc73, hits give low values",1.01
same,normalized growth,"locus YML016C, strain PPZ1, hits give low values",1.03
same,normalized growth,"locus YML032C, strain rad52, hits give low values",1.01
same,normalized growth,"locus YML124C, strain tub3, hits give low values",1.01
same,normalized growth,"locus YMR078C, strain ctf18, hits give low values",0.99
same,normalized growth,"locus YMR223W, strain ubp8, hits give low values",0.997
same,normalized growth,[10],1.09
same,normalized growth,"locus YNL067W, strain RPL9B, hits give low values",1.05
same,normalized growth,[15],0.926
same,normalized growth,"locus YNL233W, strain BNI4, hits give low values",1.05
same,normalized growth,"locus YNL250W, strain rad50, hits give low values",0.996
same,normalized growth,"locus YNL271C, strain bni1, hits give low values",0.994
same,normalized growth,"locus YNL298W, strain CLA4, hits give low values",0.99
same,normalized growth,"locus YNL307C, strain MCK1, hits give low values",1.01
same,normalized growth,"locus YNR052C, strain pop2, hits give low values",1.01
same,normalized growth,"locus YOL006C, strain TOP1, hits give low values",1.27
same,normalized growth,"locus YOL012C, strain htz1",0.899
same,normalized growth,"locus YOL147C, strain pex11, hits give low values",1
same,normalized growth,[16],1.02
same,normalized growth,"locus YOR069W, strain VPS5, hits give low values",1.02
same,normalized growth,"locus YOR136W, strain idh2, hits give low values",0.994
same,normalized growth,"locus YOR144C, strain elg1, hits give low values",1.01
same,normalized growth,"locus YOR184W, strain ser1, hits give low values",1.02
same,normalized growth,[17],1.01
same,normalized growth,"locus YOR316C, strain cot1, hits give low values",0.995
same,normalized growth,[18],0.994
same,normalized growth,"locus YPR119W, strain clb2, hits give low values",1.02
same,normalized growth,"locus YPR141C, strain kar3, hits give low values",1.01
same,normalized growth,"locus YPR163C, strain tif3, hits give low values",0.978
same,normalized growth,"locus YPR167C, strain met16, hits give low values",1.02
same,normalized growth,"strain wtn01, hits give low values",0.997
